JMJD2E inh: inhibitors of human JMJD2E histone demethylase; B2RXH2; JMJD2E catalytic domain, FDH-coupled NADH fluorescence (FDH is formaldehyde dehydrogenase); Potency, µM (doses to about 57.1 µM), hits mostly inhibitors; actives 1.6% (n = 230,000); active means well fitted inhibition curve with a large enough effect, not every such curve was filed as active; inconclusive means small, poorly fitted or top-dose-only effect, or another doubt; inactive means no such curve, though single readings can be large or run the other way; further: nearly all actives have a fitted effect of over 50% in size
HPGD inh: blocks human HPGD enzyme activity | P15428 | actives 4.3% (n = 150,000) | purified HPGD, NADH fluorescence kinetic, PGE2 substrate | Potency, µM, usual class: inhibitors | AID 894; active means well fitted inhibition curve with a large enough effect, not every such curve was filed as active; inconclusive means small, poorly fitted or top-dose-only effect, or another doubt; inactive means no such curve, though single readings can be large or run the other way
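20 nM HPGD preincubated 15 min at room temperature with compound in 50 mM Tris-HCl pH 8, 0.01% Tween 20. Started with 1 mM NAD+ and 30 uM prostaglandin E2; NADH fluorescence (360/450 nm) read 5 times over 30-s intervals, last minus first.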
Tau ThT inhib: inhibitors of human tau fibril formation, thioflavin T binding; P10636; recombinant tau K18 P301L, heparin-induced fibrillization, ThT fluorescence; Potency, µM (titrated, usually from 57.4 µM), most hits filed as inhibitors; actives 2.1% (n = 270,000); AID 1460; further: nearly all actives have a fitted effect of over 55% in size
Target sequence (P10636 561-689 P618L limits assumed): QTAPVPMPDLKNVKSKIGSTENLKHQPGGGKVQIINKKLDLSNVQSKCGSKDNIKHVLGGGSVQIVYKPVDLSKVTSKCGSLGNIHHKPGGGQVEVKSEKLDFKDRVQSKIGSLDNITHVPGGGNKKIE
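In this qHTS, human K18 P301L tau is incubated with compound and heparin for 6 hr at 37 C, and Thioflavin T fluorescence then reports fibril load.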
Tau FP inhib: inhibitors of human tau fibril formation; P10636; K18 P301L tau heparin fibrillization, Alexa594 FP, 6 h; Potency, µM (doses to about 57.7 µM), usual class: inhibitors; actives 0.39% (n = 280,000); further: nearly all actives have a fitted effect of over 55% in size
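Recombinant K18 P301L […], labeled with Alexa 594 at 0.24 uM over 15 uM unlabeled; heparin inducer 20 uM final; 37 C, 6 hr; FP endpoint.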
Tau fluor cs: counter-screen for tau fibril formation inhibitors; actives 0.93% (n = 280,000); tau K18 P301L (four-repeat tau fragment) Alexa594 fluorescence, heparin fibrillization; AID 1463; Potency, µM (titrated, usually from 57.7 µM); further: nearly all actives have a fitted effect of over 55% in size
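Human K18 P301L tau (15 uM unlabeled plus 0.24 uM Alexa 594-labeled, final) in 100 mM sodium acetate pH 7 was mixed with compound and 20 uM heparin and incubated 6 hr at 37 C.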
ALDH1A1 block: inhibitors of human aldehyde dehydrogenase 1A1 | Purified ALDH1A1, NADH fluorescence, propionaldehyde substrate | P00352 | Potency, µM (top dose mostly 75.3 µM), most hits filed as inhibitors | actives 7.3% (n = 220,000); active means well fitted inhibition curve with a large enough effect, not every such curve was filed as active; inconclusive means small, poorly fitted or top-dose-only effect, or another doubt; inactive means no such curve, though single readings can be large or run the other way
Target sequence (P00352 whole entry, looked up): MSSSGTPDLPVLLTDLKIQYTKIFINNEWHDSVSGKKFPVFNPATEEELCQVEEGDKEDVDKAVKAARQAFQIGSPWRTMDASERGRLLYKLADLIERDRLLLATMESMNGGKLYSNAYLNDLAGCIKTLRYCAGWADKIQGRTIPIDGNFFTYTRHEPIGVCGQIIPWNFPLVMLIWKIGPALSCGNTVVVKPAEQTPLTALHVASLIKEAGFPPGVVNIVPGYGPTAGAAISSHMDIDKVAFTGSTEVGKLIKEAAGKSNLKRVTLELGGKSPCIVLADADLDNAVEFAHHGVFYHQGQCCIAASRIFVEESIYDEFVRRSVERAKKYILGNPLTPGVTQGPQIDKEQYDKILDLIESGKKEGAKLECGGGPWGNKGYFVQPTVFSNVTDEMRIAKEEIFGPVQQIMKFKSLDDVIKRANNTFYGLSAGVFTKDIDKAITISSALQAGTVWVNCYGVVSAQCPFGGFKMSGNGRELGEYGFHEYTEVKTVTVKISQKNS
Of the large screens only hits and unclear results are named; the others gave an inactive call; ! = a repeat was not active; [ ] = another dose, or the depositor's remark. In the library only some 9.9% were active in any assay of this set; here they are far more common. Unless noted, the call rests on the fitted dose curve; in most records, active means well fitted curve in the direction sought with a large enough effect; inconclusive means small, poorly fitted or top-dose-only effect, or another doubt; inactive means no such curve, though single readings can be large; an effect the other way counts as inactive or inconclusive.

CCCOc1cc(C)nc(-c2ccccc2O)n1	Tau ThT inhib 16µM, Tau fluor cs inconclusive, ALDH1A1 block 10µM (no result: HPGD inh)
Cc1cccc(C)c1N/C=C/c1onc(C)c1[N+](=O)[O-]	none
CCOC(=O)/C=C(\C)Sc1cc(=O)oc2ccccc12	HPGD inh inconclusive, Tau ThT inhib inconclusive, ALDH1A1 block inconclusive
COc1ccc(C)c2sc(N(Cc3cccnc3)C(=O)c3cccs3)nc12	none (no result: JMJD2E inh, HPGD inh, ALDH1A1 block)
CCCSc1ncc(Cl)c(C(=O)Nc2nc3ccc(C)cc3s2)n1	none (no result: JMJD2E inh, HPGD inh, ALDH1A1 block)
CCOC(=O)Nc1ccc(C(=O)NCC2CCCO2)cc1 (centres undefined)	HPGD inh 16µM
O=C(N=Nc1c(O)[nH]c2ccccc12)c1cc(-c2cccs2)[nH]n1	Tau fluor cs inconclusive (no result: HPGD inh, Tau ThT inhib, ALDH1A1 block)
C=CCSC1=C(C#N)C(c2ccccc2C)CC(=O)N1 (centres undefined)	ALDH1A1 block inconclusive
CC(=O)Nc1ccc(N/C=C2/CCCC2=O)cc1	Tau ThT inhib inconclusive (no result: HPGD inh, ALDH1A1 block)
COc1cccc(NC(=O)Cn2c(=O)n(Cc3ccccc3)c(=O)c3c2c2cc(C)ccc2n3C)c1	none (no result: JMJD2E inh, HPGD inh, ALDH1A1 block)
Cc1ccc(C)c(Nc2nc3c(S(=O)(=O)c4ccc(Br)cc4)nnn3c3ccsc23)c1	Tau ThT inhib inconclusive, Tau FP inhib inconclusive (no result: JMJD2E inh, HPGD inh, ALDH1A1 block)
c1ccc(-c2nnc(SCC3CCCO3)nc2-c2ccccc2)cc1 (centres undefined)	Tau ThT inhib inconclusive, ALDH1A1 block 12.6µM (no result: HPGD inh)
O=C(CNCC1CCCO1)Nc1ccccc1N1CCCCCC1 (centres undefined)	none
N#CCCN(Cc1cccnc1)C(=S)NC(=O)c1ccc(S(=O)(=O)N2CCCC2)cc1	ALDH1A1 block 14µM (no result: HPGD inh)
Cc1ccc(CNC(=O)c2ccc(CNc3c(N4CCCC4)c(=O)c3=O)cc2)cc1	HPGD inh 14µM, ALDH1A1 block inconclusive
Cc1ccc(C)c(CN2C(=O)c3ccccc3S(=O)(=O)c3ccc(C(=O)NCc4ccccc4)cc32)c1	Tau FP inhib inconclusive (no result: JMJD2E inh, HPGD inh, ALDH1A1 block)
CCN(CC)CCC(C)OC(=O)c1ccc(O)cc1O (centres undefined)	none (no result: HPGD inh)
CCn1c(C(=O)NCc2ccc(C)cc2)cc2sc(Cl)cc21	none (no result: JMJD2E inh, HPGD inh, ALDH1A1 block)
COCCn1c(NC(=S)NC(=O)C2CC2)cc(=O)[nH]c1=O	ALDH1A1 block 0.63µM (no result: HPGD inh)
COc1ccc(NC(=O)CSC2CC(=O)N(c3ccc4c(c3)OCCO4)C2=O)cc1 (centres undefined)	ALDH1A1 block 14.1µM
O=C(CSc1nnc(-c2ccccc2F)o1)Nc1ccccc1Cl	none (no result: JMJD2E inh, HPGD inh, ALDH1A1 block)
O=C(O)c1cc(=O)c2ccc(Cl)cc2[nH]1	HPGD inh 28µM!
COCCNCC(=O)N1CCCCCC1	ALDH1A1 block 4µM (no result: HPGD inh)
Cc1ccc(S(=O)(=O)N(C)CC(=O)N2CCCC2)cc1	ALDH1A1 block 3.5µM
CC(=O)Nc1ccc(Nc2cc(C)nc3c(-c4ccccc4)cnn23)cc1	JMJD2E inh inconclusive, HPGD inh inconclusive, Tau ThT inhib inconclusive, Tau fluor cs 15.8µM[quencher], ALDH1A1 block inconclusive
COc1ccccc1CNC(=O)CSC1=Nc2ccccc2N=C(c2ccc(F)cc2)C1	none (no result: JMJD2E inh, HPGD inh, ALDH1A1 block)
CC1(C)CC(=O)C(Br)=C(O)C1	JMJD2E inh inconclusive, Tau ThT inhib inconclusive, ALDH1A1 block inconclusive (no result: HPGD inh)
O=Nc1c(-c2c(O)[nH]c3ccccc23)[nH]c2ccccc12	Tau ThT inhib 2.8µM, Tau FP inhib inconclusive, Tau fluor cs 16µM[quencher]
OCC#CCSc1nnc(-c2ccccc2Br)o1	ALDH1A1 block 20µM
Cc1cc(S(=O)(=O)Nc2ccc(O)c(Sc3nc4ccccc4s3)c2)ccc1Cl	Tau ThT inhib inconclusive, Tau FP inhib inconclusive, Tau fluor cs 10µM[quencher] (no result: JMJD2E inh, HPGD inh, ALDH1A1 block)
Cc1ccc(N/C=C/c2onc(C)c2[N+](=O)[O-])cc1	Tau ThT inhib 0.631µM (no result: HPGD inh, ALDH1A1 block)
CCOC(=O)C1CCN(C(=O)CSc2n[nH]c(-c3ccc(F)cc3)n2)CC1	none (no result: JMJD2E inh, HPGD inh, ALDH1A1 block)
CCOc1cc(/C=C2\C(=O)N(c3ccc(C(N)=O)cc3)N=C2C)ccc1OC(=O)c1cccs1	JMJD2E inh inconclusive, HPGD inh 7.08µM, Tau ThT inhib inconclusive, Tau FP inhib inconclusive, Tau fluor cs inconclusive, ALDH1A1 block 0.708µM
CCOC(=O)COc1cc2oc(=O)cc(C)c2cc1[N+](=O)[O-]	none (no result: HPGD inh)
COc1ccc(-n2c(/C=C/c3ccccc3F)nc3cc(OC)c(OC)cc3c2=O)cc1Cl	none (no result: JMJD2E inh, HPGD inh, ALDH1A1 block)
Oc1ccccc1/C=N/NC(=S)NC1CC2CCC1C2 (centres undefined)	JMJD2E inh 25µM, Tau fluor cs inconclusive, ALDH1A1 block inconclusive (no result: HPGD inh)
Cc1nn(-c2ccc(F)cc2)c(-n2cccc2)c1C(=O)NCCCN1CCN(c2cccc(Cl)c2)CC1	Tau ThT inhib inconclusive (no result: JMJD2E inh, HPGD inh, ALDH1A1 block)
Cc1nonc1NC(=O)CSc1nnc(-c2ccoc2C)n1-c1cccc(Cl)c1	ALDH1A1 block 10µM
COc1ccc(CSc2nncn2N)cc1[N+](=O)[O-]	ALDH1A1 block inconclusive

Screening results as filed in PubChem.
